The source of these data is the OligoGym collection.
Note: reference of the scale not given here.

The first assay concerns the target PTPN7. The experiment in a line: pooled miR-30 sensor sort-seq; sequence = guide strand. Particulars: shRNA.
TCTTGCCACACCATCTCCCAGA displayed a sensor-assay potency score (higher = more potent) of -0.679.

TAGTGGACACATTTCTCCTTGC returned a sensor-assay potency score (higher = more potent) of -0.219.

Take TTGTCCTTACTGCTGCTGCTTC: the sensor-assay potency score (higher = more potent) is -0.729.

For a further assay, the target named is PTPRT. The assay is described as above. Particulars: shRNA.
Take TTTGCTTTGAGGCACTTCCTTT: the sensor-assay potency score (higher = more potent) is -1.11. Sequence TAATCGAACACCAGCCTCCAGA gave a sensor-assay potency score (higher = more potent) of -0.958. On the same count and under the same terms, as for TTGAGTCGCAATGTAGTGCCGA, the figure is -0.352. Same read-out and setting: as for TAGATTTTTTAACACAGCCATG, the figure is -1.72. The same measure, in the same setting: as for TAAGTCATCTGCATCCTCGGTT, the figure is 0.728. TATCTGATATTCATTGACCTGA had a sensor-assay potency score (higher = more potent) of -0.134. Regarding TATCTTGTTTGTCTCTTCCAAA, the sensor-assay potency score (higher = more potent) was -1.13. On the same count and under the same terms, in the case of TAGTTGATCTCGTAGAGCGTGA it was -0.257.

For TTTGTGACCATGACGATGCTGG, the sensor-assay potency score (higher = more potent) amounted to 0.113. TAGTGTAGAGAATCGAGGCTGG came in with a sensor-assay potency score (higher = more potent) of 0.97. Still for that read-out and setting: as for TTGGTCTTGATCTTGAGCCTAT, the figure is -0.529; as for TATTGTAGTAGAGAGAACGGAA, -0.217.

The target of the next assay is PXDN. The assay is described as above. Particulars: shRNA.
Sequence TTCACAGTTCAGCTCTTCCGGG gave a sensor-assay potency score (higher = more potent) of -0.633. The same measure, in the same setting: in the case of TTCTATCTGATTAAAGTGCAGG it was -0.41; in that of TTCCAGAACAAACTCTCTGAAG, -1.36; in that of TATAGCTCTGTCAACAGTCGCA, -0.0838. Same read-out and setting: as for TATCTGATTAAAGTGCAGGTAT, the figure is -0.445.

For TGTAGTGGTAACTTGTTCCGTT, the sensor-assay potency score (higher = more potent) is 0.669. Same read-out and setting: as for TTGTAGTGGTAACTTGTTCCGT, the figure is -0.383. Same read-out and setting: in the case of TTCAGCTTGAGCAGCTCCGTGG it was -0.881; in that of TTGAGGTCGACCATCAAGCCAT, -0.562. The same measure, in the same setting: as for TTGAGTTTATAGCTCTGTCAAC, the figure is -1.24. With TTTTCCACTTTCTGTCACCTGA, the sensor-assay potency score (higher = more potent) was 0.0535.

Another assay concerns the target PXN. The description is as above. Particulars: shRNA.
The sequence TTCAGTTCCAGCAGCAGGCGGT registered a sensor-assay potency score (higher = more potent) of -0.708.

With TTGTTGAGCTGCTTGAGGCAGA, the sensor-assay potency score (higher = more potent) was -0.264. On the same count and under the same terms, as for TTGCAGTAGTAGCAGCGCGGGG, the figure is -1.51; as for AACATGTCGAAGTAGTCCTTGC, -0.89; as for TAGGCTTCTCTTTCGTCAGGGG, 0.384. For the sequence TTGAGTTGGCCTCATCTGCAGG, the sensor-assay potency score (higher = more potent) was -0.889. On the same count and under the same terms, as for TTTCACAGTAGGGCTGTCCATC, the figure is -0.695. In turn, TAGAAATCTATCAAAGTCGGTA showed a sensor-assay potency score (higher = more potent) of 0.0963. On the same count and under the same terms, as for TAGTTCTCCAGGATGGCCCGGG, the figure is -0.505; as for TCGTGCTCGAAGAAGCTGCCGT, -0.594.

TACAGCGTTCAGTTCCAGCAGC showed a sensor-assay potency score (higher = more potent) of -0.582.

For TTCTCGTGGAACCCTTCGGGAC, the sensor-assay potency score (higher = more potent) is -1.59.
